# Screening results as filed in PubChem BioAssay.
# Compounds with a hit are over-represented: about 1.8% of the library has one in this group of screens.
# NALP1 inh: NALP1 inhibition; S. cerevisiae NALP1/ASC/caspase-1 growth, X-gal OD620, 72 h; inhibition, % at 10 µM; actives 0.61% (n = 280,000); in the data active = inhibition mostly above about 24%, no sharp cut-off; inactive = mostly below about 32%
# SUMO Mot1 rescue: blocks SUMOylation pathway, rescuing yeast Mot1-301 growth. S. cerevisiae Mot1-301 growth rescue, ATP luminescence, 38.5C; percent above DMSO median, 100 means doubled. growth rescue, % at 18.8 µM. actives 1% (n = 320,000). AID 2716;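 active = every valid replicate shows activation above 250% relative to neutral control wells; inactive = the rest, any valid replicate at or below 250%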;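 note: OY570 slx delta 5 strain wells were the positive control but not used for scaling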
# NLRP3 yeast inh: inhibitors of NALP3 inflammasome in yeast; inhibition, % at 10 µM; actives 0.39% (n = 330,000); AID 2825; Yeast reconstituted NLRP3/ASC/caspase-1, beta-gal luminescence, 24 h;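 active = inhibition of 50% or more; inactive = inhibition below 50%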;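 note: plate controls were induced DMSO wells for no effect and uninduced yeast grown without galactose for full effect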
# PolyA inh: inhibitors of polyadenylation in S. cerevisiae. S. cerevisiae SKY197-pL101 polyadenylation reporter, beta-gal luminescence; efflux-impaired pdr1/pdr3 knockout yeast; score 100 = 6 SD above DMSO. activity score, % at 12 µM. actives 0.02% (n = 300,000);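 active = lowest replicate activity score at least 50, where 100 means six control SD above control mean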;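 note: yeast exposed to compound for 9 h at 30 °C; higher score means more reporter readthrough which indicates perturbed polyadenylation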
# Numbers without * were called inactive; ? = inconclusive; · = no result shown.
SMILES,NALP1 inh,SUMO Mot1 rescue,NLRP3 yeast inh,PolyA inh
O=C(Cc1ccccc1)CC1(O)C(=O)Nc2ccccc21 (stereo unspecified),4.2,-4.5,-5.6,4.6
CCOC(=O)c1ccc(N2C(=O)CC(N3CCOCC3)C2=O)cc1 (stereo unspecified),30.0*,-5.1,12.9,3.0
O=C(/C(=C/c1ccccc1)n1cncn1)c1ccc(Cl)cc1Cl,42.7*,184.2,32.1,-33.5
Cc1cc(O)cc(O)c1C(=O)Cc1cscn1,-16.9,352.6*,14.4,-6.5
COC(=O)[C@H]1[C@H]2C[C@@H]3c4[nH]c5cc(OC)ccc5c4CCN3C[C@H]2C[C@@H](OC(=O)c2cc(OC)c(OC)c(OC)c2)[C@@H]1OC,·,350.9*,20.6,·
COc1cccc(C(=O)O/N=C(\N)c2ccc(C)cc2)c1,18.6,0.2,34.5,-4.2
Cc1ccccc1OCC1CNC(=O)O1 (stereo unspecified),13.5,30.8,4.8,-6.2
O=C(COc1cccnc1[N+](=O)[O-])Nc1ccc(F)cc1,·,13.5,14.2,·
COc1ccc(S(=O)(=O)N(C)Cc2cccs2)cc1Br,41.0*,·,31.6,-16.9
CCOC(=O)CNC(=O)CNC(=O)Cn1ccc2ccccc2c1=O,39.5*,-21.3,6.8,21.9
COc1ccc(N=Cc2ccc[nH]2)cc1,36.0*,-7.8,6.8,13.8
Cc1ccc(C)c(N2CCN(c3ccc([N+](=O)[O-])cn3)CC2)c1,16.7,-7.9,3.9,-3.7
CCc1cc(=O)oc2cc(C)cc(OC(C)C(=O)NCCCn3ccnc3)c12 (stereo unspecified),2.8,-2.7,-0.4,-5.2
CCN(CC)S(=O)(=O)c1cnccc1N1CCN(c2cccc(Cl)c2)CC1,53.5*,1.7,11.0,-9.8
Cc1ccc(NC(=O)N2CCCC2)cc1Cl,38.1*,15.7,7.9,-9.0
OCC(O)C(O)C(O)C(O)c1nc2ccccc2[nH]1 (stereo unspecified),25.1*,7.1,4.8,3.5
COc1ccc(-n2c(SCC(=O)N3CCCCC3)nnc2-c2cccnc2)cc1,-0.3,-3.3,-1.7,-3.2
COc1ccc(C(=O)CCc2nc3ccccc3s2)cc1,25.4,355.1*,28.7,10.5
COc1ccc(NC(=O)CC(C(=O)O)N2CCCCC2)cc1 (stereo unspecified),4.2,449.9,9.7,6.1
CCOC(=O)C1CCN(C(=O)COc2ccc(S(=O)(=O)N3CCOCC3)cc2)CC1,-1.2,14.5,1.0,3.5
COc1cc(/C=C(\C#N)c2nc3ccccc3[nH]2)cc(Br)c1OCc1ccc(F)cc1,8.9,4.0,12.4,14.9
Cc1nc(-c2ccc(Cl)cc2)sc1C1(C)CC(c2cccnc2)=NO1 (stereo unspecified),-1.4,488.7,35.0,?
COc1ccc(NC(=O)NNC(=O)COc2ccc3ccccc3c2)cc1OC,2.7,15.4,3.5,3.3
Cc1cccc(CN2CCN(CCCc3ccccc3)CC2)c1,31.0*,-6.8,18.9,-18.5
O=S(=O)(c1ccc(F)cc1)n1ccc(-c2cccc(OCc3c(F)cccc3Cl)c2)n1,27.9*,·,·,2.3
SMILES,NALP1 inh,SUMO Mot1 rescue,NLRP3 yeast inh,PolyA inh
CC(C#N)(Nc1ccc(Cl)cc1)c1cccnc1 (stereo unspecified),32.6,306.2*,-1.2,5.1
CCn1c(=S)sc2c(=O)n(CC(=O)NC(C)CCc3ccccc3)c(C)nc21 (stereo unspecified),9.2,3.4,10.5,6.5
N/C(=N\OC(=O)c1ccc(Cl)cc1)c1nonc1N,34.3,294.5*,35.4,-27.9
CCOC(=O)c1cccc(NC(=O)C2CCCN2S(=O)(=O)c2cccc3cccnc23)c1 (stereo unspecified),-0.6,-3.8,12.7,0.6
CN(C)c1ccnc(Oc2ccc(Cl)cc2)c1C#N,16.0*,-3.6,34.8,-4.9
O=C(COC(=O)Cc1ccc(S(=O)(=O)N2CCOCC2)s1)Nc1ccc2c(c1)OCO2,13.9,-2.0,2.1,105.7*
CC(C)(ONC(=O)Nc1ccccc1Cl)C(=O)O,29.8*,15.9,7.2,-3.2
CC(C)C(C(=O)NCc1ccco1)N(CC1CCCO1)C(=O)CNS(=O)(=O)c1ccccc1 (stereo unspecified),11.2,·,1.9,-3.7
Cc1ccc(OCCn2cc(/C=C(\C#N)C(=O)NCC3CCCO3)c3ccccc32)cc1C (stereo unspecified),45.2*,-3.5,18.7,5.5
O=C(Nc1cccc(-c2cccc(F)c2)c1)C1CCN(CC2CCOC2)CC1 (stereo unspecified),13.5,270.3*,16.2,-1.6
O=C1CC(N2CCCN(C3CC(=O)N(c4ccc(F)cc4)C3=O)CC2)C(=O)N1c1ccc(F)cc1 (stereo unspecified),39.1*,-10.1,25.6,-0.7
C/C(=N\NC(=O)c1ccc(Cl)cc1)c1cccc(NC(=O)c2cccnc2)c1,26.7,183.0,-10.6,11.6
O=C(O)c1cccnc1SC1CC(=O)N(c2ccccc2)C1=O (stereo unspecified),·,1.7,-1.1,13.3
CCN(C(=O)CSc1nnc(-c2ccc(C)cc2)n1N)c1c(N)n(Cc2ccccc2)c(=O)[nH]c1=O,·,·,8.0,·
CC(NC(=O)CCC1COc2ccccc2O1)c1ccccc1 (stereo unspecified),42.3*,307.3,19.8,10.2
Cc1ccc(NC(=O)Cn2cnc3cc([N+](=O)[O-])ccc3c2=O)cc1,36.9*,-5.0,30.6,-4.3
COc1cc(Br)cc(C2C3=C(CCCC3=O)N(c3ccc(F)cc3)C3=C2C(=O)CCC3)c1O,-12.7,390.8,10.0,-5.3
Cc1ccccc1-n1c(SCC(=O)N2CCN(c3ccccc3)CC2)nnc1-c1ccncc1,-33.0,8.1,-4.7,-2.5
Cc1ccc(Oc2ccc(NC(=O)c3ccco3)cc2)cc1,19.4,23.3,13.9,7.4
NCCCCCc1nnc(SCc2ccccc2Cl)o1,11.4,-7.0,20.3,16.7
O=C(c1ccc([N+](=O)[O-])cc1)N(Cc1ccccc1)c1ccccn1,6.1,-18.6,12.2,14.1
O=C(/C(=N\O)n1cncn1)c1ccc(Cl)cc1Cl,27.1,300.5,2.6,2.2
O=C(c1ccc(Cl)cc1)N1CCC(c2nc(-c3cccs3)no2)CC1,6.1,64.8,27.5,-5.2
COc1ccccc1N1CCN(C(=O)CCNS(=O)(=O)c2ccc(Br)s2)CC1,4.1,-17.3,13.8,91.0*
COc1ccc(C2NCCc3c2[nH]c2ccccc32)cc1CSc1nc2ccccc2s1 (stereo unspecified),57.3*,35.1,·,-15.2
SMILES,NALP1 inh,SUMO Mot1 rescue,NLRP3 yeast inh,PolyA inh
CCC(CC)C(=O)Nc1nnc(SCC(=O)NC2CC2)s1,24.5,2.2,-4.1,6.5
OC(CN1CCCCC1)Cn1c2ccc(Cl)cc2c2cc(Cl)ccc21 (stereo unspecified),48.6*,37.7,17.7,-8.4
CC(NC(=O)c1ccc(Br)cc1Br)c1ccccc1 (stereo unspecified),9.7,11.9,17.7,62.4*
COc1ccccc1NC(=O)C(CC(C)C)NC(=O)C1CCCCC1 (stereo unspecified),40.7*,9.3,10.9,-19.1
Cc1ccc(NS(=O)(=O)c2ccc3c(c2)n(C)c(=O)n3C)c(C)c1,3.2,355.2*,14.5,4.8
CN(C(=O)Nc1ccc(Cl)cc1)c1c2c(nn1C)CCCC2,-6.6,230.1,-1.4,4.1
CC(C)(C)c1ccc(-c2n[nH]c(=S)n2CC2CCCO2)cc1 (stereo unspecified),9.8,-18.1,28.3,20.4
